Measured values reported in the OligoGym collection.

Target: RASSF3
Assay: pooled miR-30 sensor sort-seq; sequence = guide strand
Settings: shRNA
Also: reference of the scale not given here.

Sequence	sensor-assay potency score (higher = more potent)
TTCAAGGTCATCTTCAACTTGT	0.533
TCTTTGATCTCCTCTTTGCTGA	-0.385
TTGTCTGTGACTGCTAAGTTGT	-0.937
TGTATTTATGAACTTTCTCTTT	-0.702
TTTATGAACTTTCTCTTTGATC	-0.905
TTTGCTGAGGTAACTGTGGGTT	0.0248
TTTGATCTCCTCTTTGCTGAGG	-0.279
TCTCTTTCTCAACATCTTGTTG	-1.22
TTTCTCTTTGATCTCCTCTTTG	-0.943
TAAGTTGTATTTATGAACTTTC	-0.5
TATTTATGAACTTTCTCTTTGA	-0.498
TTCATCTTCTTCCTTGTCCAAG	-0.91

Target: RASSF5
Assay: as above
Settings: shRNA

Sequence	sensor-assay potency score (higher = more potent)
TTATATATAGCTATATGCCTTT	-0.531
TTGTCCGTCCTTGTGTATCCGC	-0.676
TAGCTGTCGATCTTCTGCTTGA	-0.141
TTAAAAAGTGCAAACTTCTGGG	0.479
TTTACAGTTAGTGCAGCGCAGC	-1.3
TTAAGTGTGAACAACAGGCACC	-0.19
TTCTCTCGCGTGTTGTAGCTGT	0.0292
TGAAGCTACACGAACAAGCTTG	0.101
TTCTGGAAGAGCACTTGTCCGT	-0.498
TTCTCCTTTAGCACAAAGCTGA	-0.406
TCGCGTGTTGTAGCTGTCGATC	-1.47
TTGTCCACAACCATGAACTTCT	0.0348

Target: RASSF8
Assay: as above
Settings: shRNA

Sequence	sensor-assay potency score (higher = more potent)
TTAGCTTCTTCAACTCATCTGC	0.759
TTCTATTTCATTAGATTCCAGC	-0.148
TACATCGTTTCTTTTGATCTTT	-0.624
TTCTCTATAAGGGTGTACCTTC	-0.973
TTGAAGTTGATCCTTCAGCTGT	-0.249
TATTTCATTAGATTCCAGCTGT	1.11
TTTGCAGTTATTCAGCACCTTT	-1.3
TTGATCTTTTGCTCTAGACGGA	-0.232
TATTTCTTGAAGTTGATCCTTC	0.825
TTGATTGATTTGTCAATCTGAG	-0.187
TAAGGCTATGACAACCTCCTGG	0.0646
TTAATTTGTTTTCACATTCTGT	-0.415

Target: RBFOX1
Assay: as above
Settings: shRNA

Sequence	sensor-assay potency score (higher = more potent)
TACACATGAGGACTTAACCTAT	-0.971
TTTTATTTGTCATTACACGTGC	0.123
AAACATTTGTCTGAGGTCCGGA	0.142
TTGTCTGAGGTCCGGATCCCGG	-1.44
